Source: PubChem
The list is not random: actives were taken first. Their share in the collection is about 5.5%.
Chronic BCR inh – inhibitors of chronic active B-cell receptor signaling | ABC-DLBCL IkBa-CBG/CBR reporter, luminescence ratio, 4 h | Potency, µM (series often up to 46.1 µM), without a hit: at the highest dose activity change, negative = inhibition, most hits filed as inhibitors | 0.05% of 340,000 active | AID 493014; active means well fitted inhibition curve with a large enough effect in the signal ratio, with a control signal flat, not every such curve was filed as active; inconclusive means small, poorly fitted or top-dose-only effect, or effect the other way, or a change in a side signal; the % refers to the signal ratio;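 further: plate controls were basal doxycycline-induced cells for no effect and cells given 10 µM MG132 for full effect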
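TMD8 ABC-DLBCL cells carrying doxycycline-inducible green luciferase fused to IkappaBalpha plus unfused red luciferase were exposed to compounds (up to 46 uM) for 4 hrs at 37C. Activity came from the overlap-corrected green/red luminescence ratio.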
VP16 counter – inhibits Gal4-VP16 luciferase reporter, ROR gamma counter-screen; AID 2546; 3.5% of 310,000 active; Drosophila S2 Gal4-VP16 UAS-luciferase, luminescence, 20 h; Potency, µM (highest dose often 53.6 µM), inactives show top-dose activity, negative = inhibition, hits mostly inhibitors;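 further: Gal4-VP16 expression switched on by copper sulfate through the metallothionein promoter; on the % scale 0 is the no-effect control and ±100 the full control effect; nearly all actives have a fitted effect of over 50% in size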
RORg inh – blocks mouse ROR gamma transcriptional activity; Drosophila S2 Gal4-RORgamma UAS-luciferase reporter, 20 h; 5.4% of 310,000 active; AID 2551; Potency, µM (top dose mostly 53.6 µM), inactives show at the highest dose activity change, negative = inhibition, actives largely listed as inhibitors; further: on the % scale 0 is the no-effect control and ±100 the full control effect; nearly all actives have a fitted effect of over 60% in size
Target sequence (P51450 whole entry, looked up, the tested form may be a part): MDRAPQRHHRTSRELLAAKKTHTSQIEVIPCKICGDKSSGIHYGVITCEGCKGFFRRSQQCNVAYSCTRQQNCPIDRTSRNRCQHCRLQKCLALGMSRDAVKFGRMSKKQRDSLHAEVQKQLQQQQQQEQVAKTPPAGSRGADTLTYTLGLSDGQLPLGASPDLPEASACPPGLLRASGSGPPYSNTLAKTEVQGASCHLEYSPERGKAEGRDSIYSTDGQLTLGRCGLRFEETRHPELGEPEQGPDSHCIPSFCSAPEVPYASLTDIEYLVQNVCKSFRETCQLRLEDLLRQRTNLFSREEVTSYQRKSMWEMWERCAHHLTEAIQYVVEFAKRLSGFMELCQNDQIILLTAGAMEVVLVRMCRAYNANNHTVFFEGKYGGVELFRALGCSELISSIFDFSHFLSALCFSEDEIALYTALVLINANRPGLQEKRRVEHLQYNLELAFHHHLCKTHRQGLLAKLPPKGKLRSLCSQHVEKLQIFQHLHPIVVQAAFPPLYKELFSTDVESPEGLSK
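Schneider cells (Drosophila), stable Gal4 DBD–ROR gamma + UAS-luc; 1 hr cmpd preincubation; Cu2+ induction 700 uM final; 20 hr ambient; luminescence.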
Integrin act MD – activates integrin-mediated alleviation for muscular dystrophy; alpha7betagal myoblasts, beta-gal FDG fluorescence, 48 h; 0.064% of 350,000 active; Potency, µM (series often up to 38.3 µM), inactives show top-dose activation, hits mostly activators;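 further: 100% = response of the positive control SU9516; nearly all actives have a fitted effect of over 60% in size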
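alpha7betagal+/- myoblasts (passage 13, 250/well) treated 48 h at 37C with compounds at 1:260 dilution of DMSO stock. Lysed, then beta-galactosidase activity read as FDG fluorescence (ex 480/em 540) after 30 min, with pre-read for autofluorescence.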
Mito fusion yeast – inhibitors of mitochondrial division or activators of mitochondrial fusion | S. cerevisiae fusion-defective mutant growth rescue, CellTiterGlo 48 h | Potency, µM (series often up to 46.1 µM), for inactives: at the highest dose growth rescue (activation), actives largely listed as activators | 0.23% of 320,000 active | AID 485298; further: % of control where 0% means no effect; nearly all actives have a fitted effect of over 45% in size
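Compounds are tested for their ability to restore growth of mitochondrial fusion-defective yeast strains at non-permissive 37C in YPEG medium over 48 hours. Viability is quantified by luciferase luminescence.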
uPA generation – cell surface uPA generation inhibition; cell surface uPA generation assay, qHTS; 0.31% of 330,000 active; AID 540303; Potency, µM (titrated, usually from 38.3 µM), for the others: at the top dose activity change, negative = inhibition, hits mostly inhibitors; active means well fitted inhibition curve with a large enough effect; inconclusive means small, poorly fitted or top-dose-only effect; inactive means no such curve, though single readings can be large or run the other way; tested in mouse RAW 264.7 cells; further: on the % scale 0 is the no-effect control and ±100 the full control effect; nearly all actives have a fitted effect of over 55% in size
Starred values were filed as active, the others as inactive; [ ] = dose if it differs, or a comment. Unless noted, the call rests on the fitted dose curve; in most records, active means well fitted curve in the direction sought with a large enough effect; inconclusive means small, poorly fitted or top-dose-only effect, or another doubt; inactive means no such curve, though single readings can be large; an effect the other way counts as inactive or inconclusive. Potency means the concentration at half of the fitted maximal effect.

`C=CCn1c(SCC(=O)NCc2ccco2)nc2sc3c(c2c1=O)CCCC3` gave Chronic BCR inh -1%, VP16 counter 5%, RORg inh -6%, Integrin act MD 5%, Mito fusion yeast 2% and uPA generation 1%.
For COc1ccccc1/C=N\NC(=O)c1c(C)nc2ccc(Cl)cn12 the results were Chronic BCR inh 0%, VP16 counter inconclusive, RORg inh inconclusive, Integrin act MD 18%, Mito fusion yeast 2% and uPA generation 15%.
Screening CC(=O)Nc1ccc(NC(=O)CSc2nnc(NC(=O)C3CC(=O)N(c4ccc(F)cc4)C3)s2)cc1 (stereo unspecified) returned Chronic BCR inh -1%, VP16 counter -1%, RORg inh 0%, Integrin act MD -23%, Mito fusion yeast 1% and uPA generation 1%.
`CCOc1ccc(NC(=S)Nc2ccccc2C2CC2)cc1` gave Chronic BCR inh -6%, VP16 counter 11µM*, RORg inh 2.8µM*, Integrin act MD 4%, Mito fusion yeast 6% and uPA generation 0%.
For COc1ccc(Cl)cc1NC(=O)Nc1ccccc1SC the results were Chronic BCR inh 2%, VP16 counter -20%, RORg inh -22%, Integrin act MD 0%, Mito fusion yeast 12% and uPA generation 14%.
NNc1nc(N)c2c(n1)-c1ccccc1CC21CCCC1 was read as Chronic BCR inh inconclusive, VP16 counter inconclusive, RORg inh 18µM*, Integrin act MD -29%, Mito fusion yeast -15% and uPA generation 0%.
`Cc1noc(C)c1CCC(=O)N1CCCC(CCC(=O)NCc2ccc(F)c(F)c2)C1` (stereo unspecified) gave Chronic BCR inh 0%, VP16 counter -11%, RORg inh 23%, Integrin act MD 9%, Mito fusion yeast -8% and uPA generation 9%.
CCOC(=O)c1c(C)[nH]c(C(=O)OCC(=O)Nc2cc(C)nn2-c2ccccc2)c1C was read as Chronic BCR inh -3%, Integrin act MD -15%, Mito fusion yeast -6% and uPA generation 6%.
COc1ccc(CCN2C(=S)NC3CC2(C)Oc2ccc([N+](=O)[O-])cc23)cc1OC (stereo unspecified) was read as Chronic BCR inh inconclusive, VP16 counter inconclusive, RORg inh 16µM*, Integrin act MD -47%[7.66 µM], Mito fusion yeast 8% and uPA generation -14%.
`Cn1c(=S)[nH]c2c(c1=O)C(C)(C)Cc1ccccc1-2` gave Chronic BCR inh inconclusive, VP16 counter inconclusive, RORg inh -3%, Integrin act MD -1%, Mito fusion yeast 6% and uPA generation 0%.
`COc1ccc(/C=C2/SC(=S)N(CCCC(=O)Nc3cccc(O)c3)C2=O)cc1` gave Chronic BCR inh inconclusive, VP16 counter 2.5µM*, RORg inh 0.32µM*, Integrin act MD -45%, Mito fusion yeast -2% and uPA generation -3%.
`Nc1c(C(=O)Nc2nccs2)sc2nc(-c3cccs3)cc(C(F)(F)F)c12` gave Chronic BCR inh inconclusive, VP16 counter 10µM*, RORg inh inconclusive, Integrin act MD -4%, Mito fusion yeast 1% and uPA generation 9%.
Clc1ccccc1-c1nc(Nc2ccncc2)c2ccccc2n1 was read as VP16 counter -10% and RORg inh 11µM*.
`O=[N+]([O-])c1nn(-c2ccc(Cl)cc2)n(O)c1=NCc1ccncc1` gave Chronic BCR inh 19%, VP16 counter inconclusive, RORg inh -9%, Integrin act MD 15%, Mito fusion yeast 1% and uPA generation 13µM*.
O=C(O)c1ccc(N/N=C/c2ccc(OC(=O)c3cccc(Cl)c3)cc2)cc1 was read as Chronic BCR inh inconclusive, VP16 counter 0.35µM*, RORg inh inconclusive, Integrin act MD inconclusive, Mito fusion yeast 5% and uPA generation 2%.
For Cc1ccc(S(=O)(=O)/N=C2\C=C(NS(=O)(=O)c3ccccc3)C(=O)c3ccccc32)cc1 the results were Integrin act MD -17% and uPA generation -1%.
COCCCNC(=S)NNC(=O)c1cc(-c2cccnc2)nc2ccccc12 was read as Chronic BCR inh -1%, VP16 counter -27%, RORg inh -34%, Integrin act MD -12%, Mito fusion yeast 0% and uPA generation -24%.
COc1ccc(C(=O)NNC2=C(C(=O)C(F)(F)F)CCC2)cc1 was read as Chronic BCR inh inconclusive, VP16 counter inconclusive, RORg inh 14µM*, Integrin act MD 20%, Mito fusion yeast -7% and uPA generation 0%.
O=C(CNC(=O)c1ccco1)N/N=C/c1ccccc1[N+](=O)[O-] was read as Chronic BCR inh 1%, VP16 counter 3%, RORg inh 12%, Integrin act MD -3%, Mito fusion yeast -9% and uPA generation 6%.
Cc1cc(O)c(C(C)C)cc1N=Cc1ccccc1O was read as Chronic BCR inh inconclusive, VP16 counter inconclusive, RORg inh -82%, Integrin act MD -23%, Mito fusion yeast -7% and uPA generation inconclusive.
`CCCNC1=C(N(C(C)=O)c2cccc(F)c2)C(=O)c2ccccc2C1=O` gave Chronic BCR inh inconclusive, VP16 counter inconclusive, RORg inh inconclusive, Integrin act MD -51%, Mito fusion yeast 14% and uPA generation -13%.
`CSc1cccc(NC(=S)N(CCCN2CCC(C)CC2)Cc2cccs2)c1` gave Chronic BCR inh 4%, VP16 counter 8%[10 µM], RORg inh 13µM*, Integrin act MD -51%, Mito fusion yeast -7% and uPA generation -3%.
Screening O=C(CSc1nc2ccccc2s1)NNC(=S)Nc1ccc(Cl)cc1 returned Chronic BCR inh 8%, VP16 counter 8.9µM*, RORg inh 5µM*, Integrin act MD 20%, Mito fusion yeast inconclusive and uPA generation 0%.
For COc1ccc(Cc2n[nH]c(=S)n2-c2ccc3c(c2)OCCO3)cc1 the results were Chronic BCR inh -12%, VP16 counter -1%, RORg inh 8.9µM*, Integrin act MD -8%, Mito fusion yeast -3% and uPA generation -10%.
For O=C(N/N=C/C=C/c1ccccc1[N+](=O)[O-])c1ccncc1 the results were Chronic BCR inh -28%, VP16 counter 20µM*, RORg inh 11µM*, Integrin act MD 0%, Mito fusion yeast -3% and uPA generation 2%.
Screening O=C(C1CCC1)N1CCc2cc(S(=O)(=O)Nc3ccc4c(c3)OCCO4)ccc21 returned Chronic BCR inh -5%, VP16 counter 20µM*, RORg inh inconclusive, Integrin act MD -39%, Mito fusion yeast 2% and uPA generation -3%.
Screening C=C(C)Cn1cnc2cc(C)c(C)cc21 returned Chronic BCR inh 2%, VP16 counter -2%, RORg inh 11µM*, Integrin act MD 0%, Mito fusion yeast -1% and uPA generation 1%.
Screening Cc1ccc(S(=O)(=O)NCC(c2ccco2)N2CCOCC2)cc1 (stereo unspecified) returned Chronic BCR inh -1%, VP16 counter -3%, RORg inh 5%, Integrin act MD inconclusive, Mito fusion yeast -6% and uPA generation -2%.
